Test results from PubChem BioAssay AID1852 (Sanford-Burnham Center for Chemical Genomics, 2009).
The campaign covered roughly 2,500 compounds. About 1,100 (44%) were called active.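 How the source made its calls: active means inhibition above 50% at 4 µM in the single-point screen; inactive means inhibition of 50% or less.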 So high a share suggests a set chosen from earlier hits. The list shows a part of the results.

experiment: TNF-a-driven NF-kB reporter inhibitors, primary screen, selectivity assay for NOD1/NOD2 signaling inhibitor project, cell-based, HEK293T NF-kB-Luc, luminescence (AID 1852); conditions: TNF-a induced, 14 h, at 4 µM, stronger effect = higher value

Structure (SMILES) | inhibition
CC(Oc1ccc(Br)cc1)c1nc2c3ccccc3nc(=S)n2[nH]1 (stereo unspecified) | 101% (active)
COc1ccc(-c2cc(C(=O)NCCCN3CCOCC3)on2)cc1OC | 6% (inactive)
CCc1ccc(CN(C)C(=O)c2cc(COc3cccc4cnccc34)on2)cc1 | 80% (active)
Cn1cc([N+](=O)[O-])c(C(=O)Nc2nc(-c3ccc(Cl)cc3)cs2)n1 | 43.8% (inactive)
Cc1ccc2nc(NC(=O)CSCC(=O)OCC(=O)c3ccc(Br)cc3)sc2c1 | 75.2% (active)
CC(C)NC(=O)c1sc(=S)n2c1[nH]c(=O)c1ccc(C(=O)NCCc3ccc(Cl)cc3)cc12 | 42.5% (inactive)
O=C(OCn1ncc(Cl)c(Cl)c1=O)c1ccccc1Cl | 94.2% (active)
CCOC(=O)c1c(C)nc2sc3c(=O)n(-c4ccc(C(C)=O)cc4)nnc3c2c1-c1ccc(OC)cc1 | 5.1% (inactive)
Cc1ccc(S(=O)(=O)Nc2ccccc2/C=N/c2nc3ccccc3n2C)cc1 | 89.4% (active)
CN(Cc1ccc(Cl)cc1)C(=O)CCl | 9.6% (inactive)
CCN(CC)c1ccc(C(=O)N2CCN(Cc3ccccc3)CC2)cc1 | 46.5% (inactive)
CCOC(=O)c1c(N2C(=O)Nc3cc(Cl)c(Cl)cc3N2O)sc2c1CCCCC2 | 75.5% (active)
Cc1ccc2c(C)ccc(O)c2n1 | -70.6% (inactive)
CCCS(=O)(=O)c1nnnn1-c1cccc(OC)c1 | 76.1% (active)
Cc1cc(SCC(=O)OC/C(O)=C(\C#N)c2nc3ccccc3[nH]2)c(C)cc1Br | 59.5% (active)
C=CCC1(CC=C)CCCN1C(=O)c1cc(COc2cncc(Cl)c2)on1 | 19.5% (inactive)
O=C(c1cc(COc2c(F)cccc2F)on1)N1CCC(c2ccncc2)CC1 | 41.3% (inactive)
Cc1sc2nc(SCc3ccc(C(=O)O)cc3)n(Cc3ccco3)c(=O)c2c1C | 74.6% (active)
Cc1ccc(C2=NN(C(=O)CCl)C(c3cccs3)C2)o1 (stereo unspecified) | 43.6% (inactive)
COC(=O)CCn1nnc(-c2ccc(C(C)C)cc2)n1 | 71.7% (active)
CCN1C/C(=C/c2cccc([N+](=O)[O-])c2)C(=O)/C(=C/c2cccc([N+](=O)[O-])c2)C1 | 106% (active)
CC(C)Cn1c(N)c(C(=O)CSc2ccc3c(c2)OCCO3)c(=O)n(C)c1=O | 82.1% (active)
O=S1(=O)C=C(Sc2nc3ccccc3s2)c2ccccc21 | 82.7% (active)

Structure (SMILES) | inhibition
O=C(Nc1ccc([N+](=O)[O-])cc1)Nc1ccc(Cl)cc1F | 12.9% (inactive)
O=C(Nc1nc(-c2cccs2)cs1)c1ccc(S(=O)(=O)N2CCCC2)cc1 | 83.9% (active)
Cc1cc(C(=O)COc2cccnc2[N+](=O)[O-])c(C)n1Cc1cccs1 | 38.6% (inactive)
O=C(CCl)N(c1ccccc1)c1c[nH]c2ccccc12 | 103% (active)
O=C(Nc1nc2c(Cl)cccc2s1)c1ccc([N+](=O)[O-])o1 | 6.3% (inactive)
Nc1ncnc(Nc2ccccn2)c1[N+](=O)[O-] | 22.8% (inactive)
Cc1ccc2[nH]c3c(N4CCN(Cc5ccccc5)CC4)ncnc3c2c1 | 76.9% (active)
CNC(=O)COC(=O)c1ccccc1C(=O)c1ccc(Cl)c([N+](=O)[O-])c1 | 81.6% (active)
C=CCSc1nsc(NC(=O)Nc2ccc(F)cc2)n1 | 43.4% (inactive)
COc1ccc(C(=O)CN2C(=O)c3ccccc3S2(=O)=O)cc1 | 92.1% (active)
CCCCOC(=O)c1[nH]c2c(c1C)C(=O)CC(c1cc(OC)c(OC)c(OC)c1)C2 (stereo unspecified) | 47.1% (inactive)
COc1ccc(CCNc2cc(N3CCN(C(=O)c4ccccc4F)CC3)ccc2[N+](=O)[O-])cc1OC | 85.7% (active)
O=C(NC1CCCCC1)c1sc(=S)n2c1[nH]c(=O)c1ccccc12 | 85.3% (active)
COc1cc([N+](=O)[O-])cc(/C=C2/SC(=S)N(Cc3ccccc3)C2=O)c1O | 81.1% (active)
COc1ccccc1N1CCN(c2ncnc3sc(C)c(-c4ccccc4)c23)CC1 | 26.9% (inactive)
COc1ccc(C(=O)N2CCCC(N3CCN(c4ccccc4OC)CC3)C2)c(OC)n1 (stereo unspecified) | 25% (inactive)
O=C1/C(=C\c2cccnc2)CN(Cc2ccccc2)C/C1=C\c1cccnc1 | 107% (active)
COc1cccc(C(=O)Nc2nc(-c3ccccc3)c(-c3ccccc3)o2)c1 | 81.3% (active)
CCCCCCCn1c2c(c(=N)c3c1CCC3)CCCC2 | 76.9% (active)
Cc1c(C(=O)OCC(=O)c2c(N)n(CC(C)C)c(=O)n(C)c2=O)oc2ccccc12 | 26.4% (inactive)
Cc1ccc(C(=O)NC(=S)N(C)C2CCCCC2)cc1Br | 106% (active)
COC(=O)c1ccc2nc(Nc3nc4c(F)cc(F)cc4s3)sc2c1 | 35.5% (inactive)
CC(=O)c1c(O)c(C)c(O)c2c1OC1=CC(=O)C(C(C)=O)C(=O)[C@@]12C (stereo partly specified) | 80.3% (active)

Structure (SMILES) | inhibition
COCC(C)n1c(C)cc(C(=O)COc2ccc(C)nc2[N+](=O)[O-])c1C (stereo unspecified) | 41% (inactive)
O=C(O)c1c(NC(=O)c2cccc3ccccc23)sc2c1CCC2 | 53.9% (active)
Oc1c(Br)cc(Br)cc1/C=N/Nc1ccc(Cl)nn1 | 44.5% (inactive)
CC(=O)c1c(C)n(-c2ccccc2)c2ccc(O)cc12 | 68% (active)
CCOC(=O)N1CCN(C(=O)c2ccc3c(c2)N(C)C(=O)/C(=C\c2ccc(OCC)c(OC)c2)S3)CC1 | 21.6% (inactive)
CCN1/C(=C/c2ccc3cc(C)ccc3[n+]2CC)Sc2cc(C)c(C)cc21 | 54.5% (active)
COc1ccc(CCNC(=S)NC2CCN(Cc3ccccc3)CC2)cc1OC | 43.5% (inactive)
Cc1nnc(N2CCCC(C(=O)Nc3cc(F)ccc3F)C2)c2nn(-c3ccccc3)c(C)c12 (stereo unspecified) | 95.7% (active)
Cc1ccc2cccc(N=Cc3c(C)[nH]n(-c4ccccc4)c3=O)c2n1 | 38.3% (inactive)
COc1ccc(OC)c(CCNC(=O)Cn2nc(C)c3c(C)n(-c4ccc(C)cc4)nc3c2=O)c1 | 69.7% (active)
COc1cc(/C=C/C(=O)c2ccc(NS(=O)(=O)c3ccc(C)cc3)cc2)cc(OC)c1O | 78.9% (active)
CCOc1cccc(/C=C/c2ccc3cccc(O)c3n2)c1O | 4.2% (inactive)
CC1CCc2nc(NC(=O)CSc3nc4ccccc4o3)sc2C1 (stereo unspecified) | 12% (inactive)
Oc1c(Cl)cc(Cl)cc1/C=C/c1ccc2cccc(O)c2n1 | 37.4% (inactive)
CCOc1cc(C=C(C(=O)OC)C(=O)OC)ccc1OCc1ccc([N+](=O)[O-])cc1 | 7.6% (inactive)
O=C(Nc1nnc(SCc2c(Cl)cccc2Cl)s1)c1cccc([N+](=O)[O-])c1 | 83.1% (active)
CCn1cc([N+](=O)[O-])c(C(=O)N2N=C(c3ccc4ccccc4c3)CC2c2cc(Br)ccc2O)n1 (stereo unspecified) | -56.7% (inactive)
COc1ccc2cc3c(N)nn(C(=O)c4ccc(F)cc4)c3nc2c1 | 60.6% (active)
CC1Cc2ccccc2N1S(=O)(=O)c1cccc(C(=O)N2CCN(c3ncccn3)CC2)c1 (stereo unspecified) | 58.4% (active)
CCN1CCN(S(=O)(=O)c2c(C)cc(C)cc2C)CC1 | 54.2% (active)
Cc1ccc(NC(=O)C2CCN(c3ncnc4c3nc3n4CCCCC3)CC2)cc1Cl | 31.7% (inactive)
CCCCNC(=S)Nc1ccc(C(F)(F)F)cc1 | -47.5% (inactive)
Cc1ccc(NC(=O)c2cc(=O)c3ccccc3o2)cc1S(=O)(=O)N1CCCCC1 | 23.9% (inactive)

Structure (SMILES) | inhibition
CCc1ccc(-c2cc(C)no2)cc1S(=O)(=O)NCCCN1CCN(c2ccccc2)CC1 | 28.3% (inactive)
CC(=O)Nc1ccc(SCC(=O)c2cc(C)n(Cc3cccs3)c2C)cc1 | -119% (inactive)
Oc1ccc(Cl)cc1/C=C/c1ccc2cccc(O)c2n1 | 8.6% (inactive)
CCn1c(SCC(=O)N2CCC(C)CC2)nc2c(c1=O)SCC2 | 1.5% (inactive)
CCOc1ccc(NC(=O)Nc2ccc3c(c2)N(C)C(=O)CS3)cc1 | 14.3% (inactive)
Cc1nonc1C(=O)N/N=C/c1ccc([N+](=O)[O-])o1 | 46% (inactive)
COc1ccc(NC(C)=O)cc1S(=O)(=O)Nc1ccc(OCc2ccccc2)cc1 | 33.1% (inactive)
COc1cccc(C(=O)N/N=C(/c2ccccc2)c2ccccn2)c1 | 62.2% (active)
Nc1ncnc(N2CCc3ccccc32)c1[N+](=O)[O-] | 99.8% (active)
CCOc1ccc(C(=O)/C=C/c2cc(OC)c(OC)c(OC)c2)cc1 | 9.7% (inactive)
O=C(CCl)Nc1cn(-c2ccccc2)nc1-c1ccccc1 | -13.7% (inactive)
CC(C)(C)OC(=O)N[C@@H](Cc1ccccc1)c1nnc(S(=O)(=O)Cc2cccc(F)c2)o1 | -10.8% (inactive)
Cc1ccc2cc(C)c(N3CCC(C)CC3)nc2c1 | 20.9% (inactive)
CC(=O)c1ccc(-n2c(C)c(C(C)=O)c3cc(O)ccc32)cc1 | 50.8% (active)
CCCc1ccc(-c2c(C)sc(NC(=O)c3ccnn3C)c2C#N)cc1 | 86.3% (active)
COc1cc([N+](=O)[O-])cc2sc(NC(=O)c3c(F)cccc3F)nc12 | 16.4% (inactive)
CC(C)(C)c1ccc(S(=O)(=O)/N=C2\C=C(NS(=O)(=O)c3ccccc3)C(=O)c3ccccc32)cc1 | 96.3% (active)
Cc1ccc(C(=O)Nc2ccccc2N2CCCCC2)cc1[N+](=O)[O-] | -17.9% (inactive)
COc1ccc2cc3c(N)nn(C(=O)Cc4ccccc4OC)c3nc2c1 | 91% (active)
CCCNc1c(NS(=O)(=O)c2ccc(Br)cc2)c(=O)oc2ccccc12 | 11.2% (inactive)
Cc1ccc(C(=O)NC2CCCc3c2cnn3-c2ccc(F)cc2F)cn1 (stereo unspecified) | 71.6% (active)
Cc1ccc2c(c1)c(/C=C/c1cc[n+](C)cc1)c(C)n2C | 24.2% (inactive)
